We go through seven molecules from PubChem BioAssay (NCI).

Where “and” joins values, the source holds several entries; their conditions need not be identical. Identical values can stand only once. Compounds without any hit were thinned out: in the full panel of roughly 83,000, 20% have a hit.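 48-hour exposure, single concentration, 96-well plates; percent growth endpoint where 0 means no net growth. Active: below 10.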 Calls of active or inactive are those of the source.

Among the test systems are NCI-H23 lung; NCI-H226 lung; NCI-H322M lung; HOP-62 NSCLC; NCI-H460 lung; HOP-92 NSCLC; NCI-H522 lung; 786-0 renal; COLO 205 colon; DU-145 prostate; K-562 leukemia; MALME-3M melanoma; MDA-MB-231 breast; RXF 393 renal; SF-268 CNS; SF-295 CNS; SF-539 CNS; UACC-257 melanoma; M14 melanoma; A549/ATCC NSCLC.
Holding throughout (assay): NCI-60 one-dose screen, 48 h (100 = growth as untreated, 0 = no growth, -100 = all killed)
Settings in all cases: 10 µM unless noted

In the case of `CC(C)(C)OC(=O)CC1(O)CCCCC1`, the growth in the assay with NCI-H23 lung was 101% (inactive); in the assay on NCI-H226 lung, 93.7% (inactive); with NCI-H322M lung, 111% (inactive); in the assay on HOP-62 NSCLC it was 114% (inactive); with NCI-H460 lung, 103% (inactive); with HOP-92 NSCLC, 86.1% (inactive). Moreover, the growth in the assay on NCI-H522 lung is 102% (inactive); with 786-0 renal it was 101% (inactive); in the assay with COLO 205 colon, 109% (inactive); with DU-145 prostate, 112% (inactive); in the assay on K-562 leukemia it was 114% (inactive); in the assay on MALME-3M melanoma it was 117% (inactive). In addition, the growth in the assay with MDA-MB-231 breast is 95.8% (inactive); with RXF 393 renal it was 108% (inactive); in the assay on SF-268 CNS it was 104% (inactive); in the assay with SF-295 CNS, 100% (inactive); with SF-539 CNS it was 108% (inactive); in the assay with UACC-257 melanoma, 109% (inactive). The growth in the assay on M14 melanoma was 108% (inactive).
Regarding `O=C(c1ccccc1)C1(Br)CCCCC1`, the growth in the assay on NCI-H23 lung was 98% (inactive); with NCI-H226 lung it was 87.5% (inactive); in the assay with NCI-H322M lung, 93.4% (inactive); with HOP-62 NSCLC, 96% (inactive); in the assay on NCI-H460 lung it was 105% (inactive); in the assay on HOP-92 NSCLC it was 88.1% (inactive). The growth with NCI-H522 lung is 95.6% (inactive); in the assay with A549/ATCC NSCLC, 96.8% (inactive); in the assay on 786-0 renal, 91.5% (inactive); in the assay with COLO 205 colon, 129% (inactive); in the assay on DU-145 prostate, 105% (inactive); in the assay with K-562 leukemia it was 98% (inactive). For the same molecule, the growth in the assay on MALME-3M melanoma was 95.1% (inactive); in the assay with MDA-MB-231 breast, 94.3% (inactive); with RXF 393 renal, 113% (inactive); in the assay with SF-268 CNS it was 92% (inactive); in the assay on SF-295 CNS, 93.4% (inactive); in the assay on SF-539 CNS, 93.5% (inactive). Besides, the figures for the growth in the assay with UACC-257 melanoma and in the assay on M14 melanoma were 98.7% (inactive) and 98.6% (inactive), respectively.
For `CCN(CC)Cc1cc2[nH]c3c4ccc(Cl)cc4ncc3c2cc1OC`, the growth was 68.4% (inactive) with NCI-H23 lung; 84.1% (inactive) and 93.4% (inactive) in the assay on NCI-H226 lung; 93.2% (inactive) and 87.2% (inactive) in the assay on NCI-H322M lung; 80.7% (inactive) and 87.9% (inactive) in the assay on HOP-62 NSCLC; 0.598% (active) and 14% (inactive) in the assay on NCI-H460 lung; 60.6% (inactive) and 78% (inactive) in the assay on HOP-92 NSCLC. The growth was 244% (inactive) and 12.6% (inactive) with NCI-H522 lung; 81% (inactive) and 86.3% (inactive) in the assay on 786-0 renal; -16.9% (active) and 1.13% (active) with COLO 205 colon; 10.7% (inactive) in the assay on DU-145 prostate; -45.5% (active) in the assay with K-562 leukemia; 77.2% (inactive) and 107% (inactive) with MALME-3M melanoma. Also, the growth with MDA-MB-231 breast was -4.73% (active) and 16.6% (inactive); with RXF 393 renal, -43.2% (active) and -29.8% (active); in the assay on SF-268 CNS it was 22.9% (inactive) and 89.1% (inactive); in the assay on SF-295 CNS it was 102% (inactive) and 90.9% (inactive); in the assay on SF-539 CNS, -73.3% (active) and -71.9% (active); with UACC-257 melanoma, 94.5% (inactive) and 104% (inactive). For the same molecule, the growth in the assay on M14 melanoma was -49.3% (active) and -42.6% (active).
Turning to `COc1ccc(CCN=Cc2ccc(Cl)cc2)cc1OC`, the growth with NCI-H23 lung is 100% (inactive); in the assay on NCI-H226 lung, 112% (inactive); with NCI-H322M lung, 106% (inactive); in the assay on HOP-62 NSCLC, 107% (inactive); in the assay on NCI-H460 lung, 113% (inactive); in the assay with HOP-92 NSCLC, 89.6% (inactive). Besides, the growth with NCI-H522 lung is 94.8% (inactive); in the assay with A549/ATCC NSCLC, 108% (inactive); with 786-0 renal, 108% (inactive); with COLO 205 colon, 108% (inactive); with DU-145 prostate, 106% (inactive); in the assay on K-562 leukemia, 122% (inactive). Also, the growth in the assay on MALME-3M melanoma is 135% (inactive); in the assay with MDA-MB-231 breast, 109% (inactive); in the assay with RXF 393 renal, 177% (inactive); with SF-268 CNS, 99.5% (inactive); in the assay on SF-295 CNS, 121% (inactive); with SF-539 CNS, 111% (inactive). In addition, the growth with UACC-257 melanoma is 109% (inactive); in the assay on M14 melanoma it was 111% (inactive).
`N#Cc1ccc(/C=C/C(=O)c2ccccc2)cc1`: the growth in the assay on NCI-H23 lung is 100% (inactive) and 95.2% (inactive); in the assay with NCI-H226 lung, 105% (inactive) and 107% (inactive); with NCI-H322M lung, 93.2% (inactive) and 98.2% (inactive); in the assay on HOP-62 NSCLC, 96.6% (inactive) and 110% (inactive); in the assay on NCI-H460 lung it was 78.7% (inactive) and 106% (inactive); in the assay on HOP-92 NSCLC, 73.1% (inactive) and 85.7% (inactive). For the same molecule, the growth in the assay on NCI-H522 lung was 83.1% (inactive); with A549/ATCC NSCLC it was 88.2% (inactive) and 98.7% (inactive); in the assay with 786-0 renal, 102% (inactive); with COLO 205 colon, 81.6% (inactive) and 113% (inactive); with DU-145 prostate, 80.8% (inactive) and 102% (inactive); in the assay with K-562 leukemia it was -35.8% (active) and 6.11% (active). Besides, the growth in the assay with MALME-3M melanoma is 89.2% (inactive) and 110% (inactive); in the assay on MDA-MB-231 breast, 103% (inactive); in the assay with SF-268 CNS, 101% (inactive); in the assay on SF-295 CNS, 93.7% (inactive) and 118% (inactive); in the assay on SF-539 CNS it was 103% (inactive) and 110% (inactive); with UACC-257 melanoma it was 80% (inactive) and 114% (inactive). Moreover, the growth with M14 melanoma is 98.6% (inactive) and 102% (inactive).
Turning to `O=C(c1ccncc1)c1c(Cc2ccccc2)ccc2ccccc12`, the growth was 55.2% (inactive) in the assay with NCI-H23 lung; 82.5% (inactive) in the assay with NCI-H226 lung; 74.2% (inactive) in the assay on NCI-H322M lung; 95.1% (inactive) in the assay with HOP-62 NSCLC; 89.8% (inactive) with NCI-H460 lung; 82% (inactive) in the assay on HOP-92 NSCLC. For the same molecule, the growth was 27.8% (inactive) in the assay with NCI-H522 lung; 72.2% (inactive) in the assay with A549/ATCC NSCLC; 104% (inactive) with 786-0 renal; 87% (inactive) with COLO 205 colon; 99.2% (inactive) in the assay with DU-145 prostate; 101% (inactive) in the assay with K-562 leukemia. For the same molecule, the growth in the assay with MALME-3M melanoma was 32.3% (inactive); in the assay with MDA-MB-231 breast, 70.2% (inactive); with RXF 393 renal it was 84% (inactive); in the assay with SF-268 CNS, 117% (inactive); in the assay with SF-295 CNS, 83.6% (inactive); with SF-539 CNS, 95.3% (inactive). The figures for the growth in the assay on UACC-257 melanoma and in the assay with M14 melanoma were -14.4% (active) and 108% (inactive), respectively.
For `CC(=O)Oc1cc(C)c(OC(C)=O)c(C)c1C`, the growth is 97.3% (inactive) in the assay on NCI-H23 lung; 101% (inactive) with NCI-H226 lung; 112% (inactive) in the assay on NCI-H322M lung; 102% (inactive) in the assay with HOP-62 NSCLC; 105% (inactive) in the assay on NCI-H460 lung; 112% (inactive) in the assay with HOP-92 NSCLC. Further, the growth in the assay with NCI-H522 lung is 103% (inactive); in the assay with A549/ATCC NSCLC, 107% (inactive); in the assay with 786-0 renal it was 108% (inactive); in the assay on COLO 205 colon, 121% (inactive); in the assay with DU-145 prostate, 105% (inactive); in the assay with K-562 leukemia it was 90.9% (inactive). The growth in the assay on MALME-3M melanoma is 91.4% (inactive); with MDA-MB-231 breast, 91.4% (inactive); in the assay on RXF 393 renal, 125% (inactive); in the assay with SF-268 CNS it was 107% (inactive); in the assay on SF-295 CNS it was 107% (inactive); in the assay on SF-539 CNS, 101% (inactive). For the same molecule, the growth was 105% (inactive) in the assay on UACC-257 melanoma and 112% (inactive) in the assay on M14 melanoma.
